Shown are actives, neighbours in structure and some others; about 1.3% of the full set was active somewhere.
SSB-PriA inh: inhibitors of Klebsiella pneumoniae PriA binding to SSB C-terminal tail | 430,000 tested, 0.6% active | inhibition, % at 33 µM | AlphaScreen SSBct-PriA binding, biotinylated peptide; in the data active means inhibition mostly above about 37%, no sharp cut-off; inactive means mostly below about 20%;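 further: plate controls were negative control peptide for no effect and reference peptide for full effect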
DUSP3 inh: inhibitors of human VHR1 phosphatase (DUSP3); AID 1654; 290,000 tested, 0.52% active; P51452; inhibition, % at 13.3 µM; recombinant VHR phosphatase, pNPP absorbance; in the data active means inhibition above about 50%
Target sequence (P51452 whole entry, looked up): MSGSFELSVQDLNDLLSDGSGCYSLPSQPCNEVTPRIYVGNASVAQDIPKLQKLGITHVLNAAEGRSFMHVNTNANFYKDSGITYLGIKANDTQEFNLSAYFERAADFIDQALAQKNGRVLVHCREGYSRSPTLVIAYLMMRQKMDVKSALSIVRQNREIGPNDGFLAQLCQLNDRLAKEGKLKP
SARS 3CLpro inh: SARS-CoV 3CLpro protease inhibition | P0C6X7 | recombinant SARS-CoV 3CLpro, quenched FRET peptide cleavage | inhibition, % at 6 µM | 290,000 tested, 0.14% active | AID 1706; in the data active means inhibition above about 12%
CCHF vOTU inh: blocks the CCHF virus ovarian tumor domain protease; CCHFV vOTU protease, Pep-AMC fluorescence; AID 651958; 370,000 tested, 0.55% active; inhibition, % at 11.5 µM; in the data active means inhibition above about 30%; further: 0% = vehicle wells with enzyme and 100% = no enzyme wells
Mtb hypoxia inh: reduces hypoxia-regulated biosensor signal in M. tuberculosis. M. tuberculosis hypoxia-regulated fluorescent reporter, fluorescence. fluorescence inhibition, % (concentration not given with the values). 300,000 tested, 0.1% active. AID 1159583; in the data active means fluorescence inhibition mostly above about 23%, no sharp cut-off; inactive means mostly below about 17%
Numbers without * were called inactive; . = no result given; + = active, no number; ! = not confirmed by another sample.

SMILES	SSB-PriA inh	DUSP3 inh	SARS 3CLpro inh	CCHF vOTU inh	Mtb hypoxia inh
NNc1nc(N)nc(-c2ccccn2)n1	152*	.	.	.	.
Cc1nc2ccc(NC(=O)c3ccc([N+](=O)[O-])cc3)cc2c(=O)n1-c1ccc(F)cc1	12	.	.	.	.
CCn1c(SCC(=O)NCc2ccccc2)nc2nc3c(cc2c1=O)CCCC3	-1	53*	-3	8	4
CCCN1CCCc2cc(CCNS(=O)(=O)c3ccc(F)cc3F)ccc21	78*	.	.	.	.
C/C(CC(=O)Nc1cc(C)ccn1)=N\NC(=O)c1ccc(C)cc1	.	13	-4	-4	.
COc1ccc(S(=O)(=O)Nc2nc3c(s2)C(=O)CC(C)(C)C3)cc1	-1	7	-2	2	-1
O=C(C1COc2ccccc2O1)N1CCN(c2ccccc2O)CC1 (stereo not given)	8	.	.	3	5
CCOC(=O)N1CCN(C(=O)CN2CCC(c3nnc(-c4ccsc4)o3)CC2)CC1	-9	.	.	.	.
CCCN1CCCc2cc(CCNC(=O)OCC)ccc21	71	.	.	.	.
COCCN(Cc1ccoc1)C(=O)c1csc(-c2ccccc2)n1	1	.	.	.	.
Nc1nc2c(s1)CCc1ccccc1-2	56*!	6	-4	-8	3
Clc1ccc(OCc2nc(-c3ccccn3)n[nH]2)cc1	64*	-1	-7	3	2
C=CCn1c(=NC(=O)c2cc(OC)c(OC)c(OC)c2)sc2cccc(F)c21	-9	.	.	.	.
Cn1c(=O)c(N)c2c3c(c(Br)ccc31)C(=O)c1ccccc1-2	42*	12	-3	3	2
CCc1ccc(-c2cc3c(SCC(=O)Nc4cccc(Cl)c4C)nccn3n2)cc1	8	.	.	.	.
CCN1CCN(Cc2ccc(NC(=O)c3ccc(C)c(NC(=O)c4cncc(-c5cccs5)c4)c3)cc2C(F)(F)F)CC1	47*	.	.	.	4
COCCNc1ncnc2scc(-c3ccc(C)cc3)c12	-12	.	.	.	.
C=CCN1CCN(C(=O)c2ccc(-c3ccccc3)cc2)CC1	1	8	1	-10	7
O=[N+]([O-])c1cc(CN2CCOCC2)c2cccnc2c1O	92*	-11	2	.	.
CC(=NNC(=O)c1cc(C)nc2ccccc12)c1ccccn1	94*	.	.	.	2
CC(=O)c1ccc(C(=O)N(Cc2ccccn2)c2nc3c(C)c(Cl)ccc3s2)cc1	17	.	.	.	.
O=C(OCC#CCSc1nnc(-c2cccc3ccccc23)o1)c1cc2ccccc2o1	-11	.	.	-7	48*
CCCCC(NC(=O)CCc1c(C)c2cc3c4c(oc3c(C)c2oc1=O)CCCC4)C(=O)O (stereo not given)	-18	58*	3	-18	6
Cc1ccc2nc(N3CCN(CCO)CC3)nc(-c3ccccc3)c2c1	38*!	-12	-2	-43	7
O=C(CN1C(=O)c2ccccc2C1=O)NC1CCS(=O)(=O)C1 (stereo not given)	.	.	.	-4	.
SMILES	SSB-PriA inh	DUSP3 inh	SARS 3CLpro inh	CCHF vOTU inh	Mtb hypoxia inh
C=CCSc1nnc(-c2cccc3ccccc23)o1	89*	.	.	0	-3
COC(=O)/C(=C/Nc1cccc2ccccc12)[N+](=O)[O-]	.	-8	0	-29	20
Nc1nc(-c2ccccn2)nc2ccccc12	140*	.	.	.	.
CC(=O)c1cccc(NC(=O)CCCOc2ccc(C)cc2)c1	-16	4	-1	2	+
O=C(CCN1C(=O)c2ccccc2S1(=O)=O)Nc1ccc2c(c1)OCO2	2	.	.	.	.
CCOc1ccc(NC(=O)CC(Cc2cc(C)cc(C)c2)C(=O)O)cc1 (stereo not given)	5	53*	3	-7	16
CCCN1CCCc2cc(CCNS(=O)(=O)c3ccc(F)c(Cl)c3)ccc21	47*	.	.	.	.
CN1c2ccccc2N(C)C1(C)c1ccccc1	42*	5	0	24	15
CCCN1CCCc2cc(CCNS(=O)(=O)c3ccc(OC)cc3C)ccc21	52*	.	.	.	.
COC(=O)C(=CNc1cccc2ccccc12)[N+](=O)[O-]	55*	.	.	.	.
CC(=O)c1ccc(NC(=O)C2=CC(c3ccc4c(c3)OCO4)=NS(=O)(=O)N2C)cc1	7	56*	-1	16	-6
O=[N+]([O-])c1nn(-c2cccc(Cl)c2)n(O)c1=NCc1cccnc1	7	4	0	-13	57*
CCCCC(=O)OCC(=O)C1(O)Cc2c(O)c3c(c(O)c2C(OC2CC(NC(=O)C(F)(F)F)C(O)C(C)O2)C1)C(=O)c1c(OC)cccc1C3=O (stereo not given)	-11	.	.	9	.
CS(=O)(=O)c1ccc(CC(=O)Nc2nnc(-c3cc(Cl)sc3Cl)o2)cc1	+!	.	.	.	.
COc1cc(/C=N/NC(=O)CC#N)ccc1OCc1ccccc1	+	.	.	.	.
CN(C)C(=O)c1c(NC(=O)c2ccccc2)sc2c1CCC2	1	21	-6	11	2
COc1ccc(S(=O)(=O)N(CC(C)C)C2CCS(=O)(=O)C2)cc1OC (stereo not given)	38*	.	.	-6	7
Cc1cc(C)cc(C(=O)N2CCN(c3nccn3-c3cccc(Cl)c3)CC2)c1	73	.	.	.	.
Cc1ccc(-c2cc(C(=O)Nc3ccc(S(=O)(=O)Nc4onc(C)c4C)cc3)c3ccccc3n2)cc1	21	54*	5	22	11
CN1C(=N)NC(=O)/C1=C/c1ccccc1F	-1	.	.	.	.
O=S(=O)(c1ccc(Cl)s1)N1CCN(c2ccc3nncn3n2)CC1	8	.	.	.	.
CCc1nc(-c2ccc(N3CCN(C(=O)c4ccc(S(=O)(=O)N(C)C)cc4)CC3)nc2)no1	-4	.	.	.	.
O=C(N/N=C/c1ccccn1)c1cc(-c2ccc3ccccc3c2)n[nH]1	.	51*	0	-5	.
N#C/C(=C\c1ccc[nH]1)C(=O)Nc1ccccc1F	2	19	1	15	7
COc1ccccc1OCC(=O)NCCc1ccc2c(c1)CCCN2C	45*	.	.	.	.
SMILES	SSB-PriA inh	DUSP3 inh	SARS 3CLpro inh	CCHF vOTU inh	Mtb hypoxia inh
COc1cc2c(=O)n(CC3CCCO3)c(=O)n(CC(=O)Nc3ccc(F)cc3F)c2cc1OC (stereo not given)	104*	-2	0	-5	4
c1ccc(CNc2nc3ccccc3n3cnnc23)cc1	104*	0	-4	6	7
c1cc2c3c(cccc3c1)NC1(CCCC1)N2	18	.	.	28	-6
O=C(NCc1ccco1)c1ccc(Cl)c(S(=O)(=O)N2CCc3ccccc32)c1	4	56*	-1	-6	0
Cc1cc(N=Nc2ccc(Cl)cc2)cc(CN2CCOCC2)c1O	49*	19	3	2	-1
N#CCCN(C(=O)COC(=O)CCc1ccccc1)c1ccccc1	-15	26	1	6	.
O=C(O)CSCC(=O)Nc1cc(C(F)(F)F)ccc1Cl	-6	8	-2	-11	-6
Cc1ccc2cc(N)ccc2n1	-8	18	-3	-2	11
O=C(NN=C/C=C/c1ccccc1[N+](=O)[O-])c1cc(-c2ccccc2)n[nH]1	30	.	.	.	.
Cc1c(Cc2ccc3c(c2)OCO3)sc(NC(=O)c2cc(Cl)cc(Cl)c2)c1C#N	-12	.	.	.	.
COc1cc(-c2cc(C(=O)Nc3ccncc3)c3ccccc3n2)cc(OC)c1OC	-1	.	.	1	22*
CCc1ccc(NC(=O)Cn2cnc3c(-c4ccc(Cl)cc4)csc3c2=O)cc1	-4	.	.	.	.
Cc1ccc(CNC(=O)c2ccc(N3CCc4ccccc43)c([N+](=O)[O-])c2)cc1	66*	24	1	10	11
O=C(NN=Cc1ccc([N+](=O)[O-])o1)C(O)c1ccccc1 (stereo not given)	.	.	.	.	24*

Compound activity from PubChem.
